Test results from article PMC5540273 (PLoS ONE, 2017).
Several values for one entry are separate records, joined by “and”; a condition that tells them apart may be missing. Equal entries are not always repeated. Where two headings read alike, the source gives them in different places.

What was measured:
Conditions in all cases: concentration: 1 μM, replicates: in singlicate, n = 1
YANK3 = tested on: T1, YANK3
T1 construct: gene STK32C

YES = tested on: T2, YES
T2 construct: gene YES1

YSK1 = tested on: T3, YSK1
T3 construct: gene STK25

YSK4 = tested on: T4, YSK4
T4 construct: gene MAP3K19

ZAK = tested on: ZAK
ZAP70 = tested on: ZAP70
p38-alpha = tested on: T5, p38-alpha
T5 construct: gene MAPK14

p38-beta = tested on: T6, p38-beta
T6 construct: gene MAPK11

p38-delta = tested on: p38-delta
p38-gamma = tested on: T7, p38-gamma
T7 construct: gene MAPK12
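Also: KINOMEscan kinase panel screen.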

SMILES	%Inh (YANK3) [%]	%Inh (YES) [%]	%Inh (YSK1) [%]	%Inh (YSK4) [%]	%Inh (ZAK) [%]	%Inh (ZAP70) [%]	%Inh (p38-alpha) [%]	%Inh (p38-beta) [%]	%Inh (p38-delta) [%]	%Inh (p38-gamma) [%]	%Inh (YANK3; 1 µM)	%Inh (YES; 1 µM)	%Inh (YSK1; 1 µM)	%Inh (YSK4; 1 µM)	%Inh (ZAK; 1 µM)	%Inh (ZAP70; 1 µM)	%Inh (p38-alpha; 1 µM)	%Inh (p38-beta; 1 µM)	%Inh (p38-delta; 1 µM)	%Inh (p38-gamma; 1 µM)
O=C(Nc1cccc(-c2nn3ncccc3c2-c2ccnc(Nc3cccc(C(F)(F)F)c3)n2)c1)c1c(F)cccc1F [GSK299495]	10	98.7	0	33	87	51	43	24	53	13	–	–	–	–	–	–	–	–	–	–
Cc1c2ccc(N(C)c3ccnc(Nc4cccc(S(N)(=O)=O)c4)n3)cc2nn1Cc1ccccc1.Cl.Cl [GW787226]	0	50	24	25	17	0	0	2	0	35	–	–	–	–	–	–	–	–	–	–
Cc1cn2c(=O)cc(N3CCOCC3)nc2n1Cc1cccc(Cl)c1Cl [GSK2334006]	34	21	0	75	6	6	46	16	22	0	–	–	–	–	–	–	–	–	–	–
Cc1nnc(-c2ccc3occ(-c4ccc(C(C)O)cc4)c3c2)o1 (centres unmarked)	0	3	0	19	46	1	10	13	0	1	–	–	–	–	–	–	–	–	–	–
[2H]C([2H])(c1cccc(C(F)(F)F)c1C)n1ccn2c(=O)nc(N3CCOCC3)cc12 [GSK2336394]	0	7	0	26	4	24	0	0	46	0	–	–	–	–	–	–	–	–	–	–
O=c1cc(N2CCOCC2)nc2n(Cc3cccc(C(F)(F)F)c3)ccn12 [GSK2297543]	0	9	0	0	8	0	0	0	21	11	–	–	–	–	–	–	–	–	–	–
CC(C)(CN)c1nc(-c2ccc(Cl)c(O)c2)c(-c2ccncc2)[nH]1.O=C(O)C(F)(F)F [SB-477794]	–	–	–	–	–	–	–	–	–	–	86% and 83%	88% and 86%	6% and 96.1%	87% and 65%	100% and 59%	58% and 0%	99.8% and 99.3%	53% and 58%	29% and 0%	19% and 63%
Cc1cccc(-c2nc(Nc3ccc4ncsc4c3)c3ccccc3n2)n1 [GW867588]	29	0	0	11	0	10	0	0	0	0	–	–	–	–	–	–	–	–	–	–
CCc1ccnc(/C=C/c2n[nH]c3cc(Sc4ccccc4C(=O)NC)ccc23)c1	0	4	0	60	37	20	0	0	7	7	–	–	–	–	–	–	–	–	–	–
CC(C)Oc1ccc2c(-c3ccnc(Nc4ccc(N5CCN(C)CC5)cc4)n3)cnn2n1 [GW696155]	0	54	71	99.8	0	65	17	0	72	62	–	–	–	–	–	–	–	–	–	–
NS(=O)(=O)c1cccc(-c2ccc3nccc(-c4cccc(S(N)(=O)=O)c4)c3c2)c1 [GW867253]	0	0	0	26	2	12	1	3	0	0	–	–	–	–	–	–	–	–	–	–
CNc1ncnc2[nH]ncc12 [SKF-18355]	0	0	0	46	0	24	6	8	0	0	–	–	–	–	–	–	–	–	–	–
c1ccc(-c2n[nH]cc2-c2ccnc3ccccc23)nc1 [GW271431]	18	21	1	28	28	0	29	0	52	0	–	–	–	–	–	–	–	–	–	–
NCC(NC(=O)c1cc(-c2cn[nH]c2)c(-c2ccnc3[nH]ccc23)s1)c1ccccc1.O=C(O)C(F)(F)F.O=C(O)C(F)(F)F (centres unmarked) [GSK1325775]	8	0	24	99.8	4	0	10	0	10	27	–	–	–	–	–	–	–	–	–	–
Cc1cccc(Cn2ccn3c(=O)cc(N4CCOCC4)nc23)c1 [GSK2297542]	16	19	17	12	17	0	27	0	36	51	–	–	–	–	–	–	–	–	–	–
CCn1cnc2c(N)ncnc21 [GW345098]	0	21	0	5	12	3	5	4	0	49	–	–	–	–	–	–	–	–	–	–
CC(=O)Nc1ccc(COc2ccc(Nc3ccnc4cc(-c5ccccn5)ccc34)cc2)cc1.Cl [GW440148]	0	23	18	18	73	0	28	0	40	0	–	–	–	–	–	–	–	–	–	–
Cc1ccc(NC(=O)c2ccnc(N3CCN(C)CC3)c2)cc1-c1ccc(C(=O)NCC2CC2)cc1 [GW775604]	0	0	19	0	0	0	32	35	10	0	–	–	–	–	–	–	–	–	–	–
NCCNS(=O)(=O)c1ccc(-c2ccnc3[nH]ccc23)cc1 [GSK977617]	–	–	–	–	–	0	–	0	–	–	8% and 0%	11% and 0%	32% and 25%	98.1% and 97.3%	18% and 0%	–	0% and 8%	–	65% and 49%	29% and 55%
Cl.Nc1ncnc2occ(-c3ccc(NC(=O)Nc4cc(C(F)(F)F)ccc4F)cc3)c12 [SB-707548]	7	60	50	99.9	42	19	86	63	93.4	96.8	–	–	–	–	–	–	–	–	–	–
C[C@@H](Oc1cc(-n2cnc3ccc(NC(=O)NC(C)(C)C)cc32)sc1C(N)=O)c1ccccc1Cl [GSK346294]	12	3	0	3	0	6	32	0	30	2	–	–	–	–	–	–	–	–	–	–
Cn1cc(-c2ccc3c(c2)CCN3C(=O)Cc2ccccc2Cl)c2c(N)ncnc21 [GSK2608885]	23	99.7	20	0	97.9	0	99.9	99.5	26	20	–	–	–	–	–	–	–	–	–	–
O=C1NC(=O)C(N2CCc3ccccc32)=C1c1cccc(Cl)c1 [SB-408010]	17	0	0	0	14	29	7	7	15	0	–	–	–	–	–	–	–	–	–	–
O=C(NCCNc1ccnc(Nc2ccc(F)cc2)n1)c1cc2ccccc2s1 [GSK1379874]	8	3	0	35	100	6	20	0	40	0	–	–	–	–	–	–	–	–	–	–
Fc1ccc(-c2nn3c(OCC(F)(F)F)cccc3c2-c2ccncc2)cc1 [GW514784]	0	11	17	0	17	0	99.9	40	22	1	–	–	–	–	–	–	–	–	–	–
O=C(c1ccc(-c2cc(-c3c[nH]nc3-c3ccccn3)ccn2)cc1)N1CCOCC1 [GW812171]	0	0	0	0	29	0	20	8	0	0	–	–	–	–	–	–	–	–	–	–
COc1ccc(Nc2nccc(N3CCC(NC(=O)Nc4cc(C)ccc4C)C3)n2)cc1 (centres unmarked) [GSK1379741]	8	13	0	19	5	0	0	0	47	0	–	–	–	–	–	–	–	–	–	–
COC(=O)Nc1nc2cc(Oc3ccc(NC(=O)Nc4cc(F)ccc4F)cc3)ccc2[nH]1.Cl [GW701424]	0	11	13	53	98.8	71	37	0	29	13	–	–	–	–	–	–	–	–	–	–
Cc1cccc(-c2nc(-c3ccc(S(C)(=O)=O)cc3)sc2-c2ccncc2)c1	23	0	18	9	30	0	92.4	0	19	12	–	–	–	–	–	–	–	–	–	–
